Experimental data published in the supplement of paper PMC6555819.

Each sequence was assayed on THRa homodimer (NR concentration 90 nM) (assay: PBM binding z-score (relative to random genomic background probes); higher = stronger binding; sequences stand for … in GC…GCGATTGACAGCGTAGAATGAAGG).
How it was run: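 Binding z-scores take random background probes as their reference. They come from custom Agilent 4×180K protein-binding microarrays incubated 1 h with ligand-free nuclear receptor dimers, with antibodies against each partner (one per run) detecting binding. Scanned fluorescence was regression-normalized.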
In the case of ATACCAAGGTGATAGTGAGGTCGTTGATACTAAC, the PBM binding z-score is reported as 2.49.
ATCTCTAGGTACGACTCAGTTCAGTGAAGAACGC was tested, and the PBM binding z-score was 0.878.
With TCAGACAGGTGAAGGTAATTCAGGTACGCAGTCG the PBM binding z-score was 0.574.
Sequence ATATGTAGGTTACATCCGGGTCATACAGGCTATG has a PBM binding z-score of 2.3.
GCTAGTTGGTCAGGAAAAGGTCACACACCGGTCG gave a PBM binding z-score of 1.64.
In the case of TCGAGTAGGCTAGTCGGGGCATTCAGCCAACATA, the PBM binding z-score is reported as -0.771.
With ACTCGGAGGACAAAGTTCAGAGCTACGCCAGTGA the PBM binding z-score was -0.296.
In the case of ACTAGTTGGTCAGCTGAGGTTACACACAATTCGG, the PBM binding z-score is reported as 1.97.
With TCATGTAGATCAAGCAGGTTAAGAAAGCCTGAGT the PBM binding z-score was -0.412.
CCTACTGGGCCATCAGGTCAGTGATATCAACGTT was tested, and the PBM binding z-score was 1.78.
In the case of ATCTCTAGGTAACGTTCAGTGAAAGATCGATAGA, the PBM binding z-score is reported as 0.455.
With TCTAGCAGGCCAGAGGGTCACTCAGGAGGTACGG the PBM binding z-score was -0.132.
ATCGAAAGGTCGAGGTGACTATAGAGAAAGGGAA gave a PBM binding z-score of 0.607.
Sequence TCTATGAGTTGAAGGGCAACCGACGAGTCCGTTT has a PBM binding z-score of -0.405.
Work on CCTACTGGGCCATTCGGAGGTCATTGATCATATG yielded a PBM binding z-score of 1.58.
Work on CGAACTAGGCCATCCAGGACAGTGAATACATTGA yielded a PBM binding z-score of 0.93.
ATCTCTAGCTAAAGATAGTTCAGTGAATGCAAAT showed a PBM binding z-score of -0.112.
With TGAAAGAGGTTATAAGATCAGGGAACGTTGCAAA the PBM binding z-score was -0.921.
With CCTACTGGGCCTTTCAGAGGTCATTGATCATATG the PBM binding z-score was 1.36.
Sequence GGAACGAGGGCAAGTTGATAACAGAGTTTGATGG has a PBM binding z-score of 0.176.
TCAGACAGGCGAAGGTAACTCAGGTACGCAGTCG was tested, and the PBM binding z-score was -0.297.
TCATATAGGTAAAAGCTGAAAGTCGGTGTGGTAA was tested, and the PBM binding z-score was -0.715.
In the case of CCGACTGGGGCAAAGGCTACCATACTCAGTACGA, the PBM binding z-score is reported as -0.604.
Sequence CGTCCAAAGTCATAGGAGGTCAGTGAAGACAGAT has a PBM binding z-score of 0.808.
TCTCGGAGGACACGGAGGTCAGAGCTTTCCAGAG gave a PBM binding z-score of 1.77.
TCTCGGACGACACGAAAGGTCAGAGCTCGACATC gave a PBM binding z-score of 0.521.
Work on TCTTGTAGATCAAGCAGGTTCAGAAAGCCTGAGT yielded a PBM binding z-score of -0.659.
For ACTGACGGGTCAACGAGGTTATAGCACGCGTATA, the PBM binding z-score was 0.781.
For TCGATTAGGTTAGGGGCATTCAGAATGGCGTCGA, the PBM binding z-score was 0.776.
For TCGAGTAGGTTAGCAATGGGGCATTCAGCTTTCT, the PBM binding z-score was -0.716.
Sequence AATACAGGGTCAGTAGGCCAGAGTAGGTACGAAT has a PBM binding z-score of 0.554.
ATCGAAAGCTCGACGAGGTGAGTATACACCGTTT showed a PBM binding z-score of 0.249.
For TAGCCTAGGTGATGCGGGCCAGTATAGTGTCGGC, the PBM binding z-score was -0.885.
CTCGAAAGGTCGGTTGAGATGAGTATACGGATAA was tested, and the PBM binding z-score was -0.23.
For CCTAGTTGGTCCAGGTCACACACGCTATAGGTAC, the PBM binding z-score was 3.98.
CCTATTAGTTGACCATAATGGCAACCGAAGCTCG showed a PBM binding z-score of 0.631.
TGAATGAGGTTATCAGATCAGGGAACGTTGCAAA showed a PBM binding z-score of 0.233.
TCTATTAGTTGATTAGGGCTACCGAAACAGCGGA was tested, and the PBM binding z-score was -0.0313.
In the case of AGACCAAGGTGATCGTGAGGTCGTTGATACTAAC, the PBM binding z-score is reported as 2.04.
GCTAGCAGGCCATTTGGATCACTCAATGACGGGC was tested, and the PBM binding z-score was -0.938.
